Among the data in ChEMBL document CHEMBL1961873, “Compounds: GSK PKIS; Assays: Nanosyn kinase panel” (2012) are inhibition values, retold here.

One may read the inhibition as the change of the read-out against control, counted positive when it falls.

The experiment has as its target T1, Ephrin type-B receptor 2 (Homo sapiens) (UniProt P29323).
T1 sequence (whole entry): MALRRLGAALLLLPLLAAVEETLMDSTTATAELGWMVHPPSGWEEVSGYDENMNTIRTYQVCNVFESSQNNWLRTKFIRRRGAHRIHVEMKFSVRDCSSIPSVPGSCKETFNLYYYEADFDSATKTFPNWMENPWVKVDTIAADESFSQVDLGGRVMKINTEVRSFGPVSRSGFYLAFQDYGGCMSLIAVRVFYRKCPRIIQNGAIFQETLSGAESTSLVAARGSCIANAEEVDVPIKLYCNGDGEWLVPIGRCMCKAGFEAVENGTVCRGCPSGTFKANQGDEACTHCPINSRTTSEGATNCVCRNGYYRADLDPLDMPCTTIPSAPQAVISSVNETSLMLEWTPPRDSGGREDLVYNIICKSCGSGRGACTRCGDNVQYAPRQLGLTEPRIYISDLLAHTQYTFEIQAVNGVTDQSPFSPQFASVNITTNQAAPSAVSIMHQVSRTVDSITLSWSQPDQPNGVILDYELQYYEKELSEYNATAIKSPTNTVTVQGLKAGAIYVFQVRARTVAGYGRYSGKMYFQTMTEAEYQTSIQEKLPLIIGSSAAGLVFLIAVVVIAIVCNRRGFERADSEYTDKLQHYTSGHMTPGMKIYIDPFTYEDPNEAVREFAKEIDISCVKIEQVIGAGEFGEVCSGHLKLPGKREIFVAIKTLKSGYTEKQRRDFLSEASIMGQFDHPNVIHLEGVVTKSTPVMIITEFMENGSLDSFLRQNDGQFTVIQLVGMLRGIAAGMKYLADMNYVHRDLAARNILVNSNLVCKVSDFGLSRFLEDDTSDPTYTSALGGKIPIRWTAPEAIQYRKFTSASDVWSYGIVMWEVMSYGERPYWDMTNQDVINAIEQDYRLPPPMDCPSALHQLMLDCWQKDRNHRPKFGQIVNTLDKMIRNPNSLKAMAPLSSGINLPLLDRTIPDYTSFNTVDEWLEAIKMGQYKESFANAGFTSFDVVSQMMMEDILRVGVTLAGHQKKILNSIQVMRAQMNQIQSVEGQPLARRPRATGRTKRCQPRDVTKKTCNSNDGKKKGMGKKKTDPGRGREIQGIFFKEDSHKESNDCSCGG
To be noted: at 1 µM.
With `CCCN(CCS(C)(=O)=O)Cc1ccc(-c2ccc3ncnc(Nc4ccc(OCc5cccc(F)c5)c(Cl)c4)c3c2)o1`, the inhibition came out at 5.21%.

`Cc1ccc2c(-c3ccnc(Nc4ccccc4)n3)c(-c3ccc(F)cc3)nn2n1`: the inhibition amounted to 70.6%.

In the case of `Fc1ccc(-c2cc(-c3c[nH]nc3-c3ccccn3)ccn2)cc1`, the inhibition came out at 10.6%.

In the case of `FC(F)(F)c1cccc(-c2nn3ncccc3c2-c2ccnc(Nc3ccc4c(c3)OCCO4)n2)c1`, the inhibition was determined as 18.1%.

Regarding `N#Cc1c(NC(=O)CN2CCOCC2)sc2c1CCCC2`, the inhibition came out at 12.9%.

For `c1ccc(COc2ccc(Nc3ncnc4ccc(-c5ccco5)cc34)cc2)cc1`, the inhibition worked out at 1.06%.

Consider `Fc1ccc(-c2nn3ccccc3c2-c2ccncc2)cc1`, for which the inhibition was 17.7%.

Regarding `Cc1cccc(Nc2ncc(-c3ccccc3)o2)c1`, the inhibition was 2.78%.

In the case of `COc1cc2c(cc1Nc1nc(Nc3ccsc3C(N)=O)c3cc[nH]c3n1)N(C(=O)CN(C)C)CCC2(C)C`, the inhibition amounted to 9.01%.

In the case of `c1cc(-c2cnn3nc(N4CCOCC4)ccc23)nc(NC2CC2)n1`, the inhibition was 9.21%.

With `CC(=O)NCc1cccc(C#Cc2cncnc2Nc2ccc(OCc3cccc(F)c3)c(Cl)c2)c1`, the inhibition was -0.33%.

For `CC(=O)Nc1cccc(C#Cc2cncnc2Nc2ccc(OCc3cccc(F)c3)c(Cl)c2)c1`, the inhibition was 10.7%.

As for `Nc1nc(-c2cccc(Cl)c2)c(-c2ccc3ncccc3n2)s1`, the inhibition was 15.5%.

As to `COc1ccc(-c2oc3ncnc(N)c3c2-c2ccc(NC(=O)Nc3cc(C(F)(F)F)ccc3F)cc2)cc1`, the inhibition was found to be 89.9%.

Regarding `CC(C)(CO)CNC(=O)c1ccc2c(c1)/C(=N/Nc1ccc(S(N)(=O)=O)cc1)C(=O)N2`, the inhibition stood at 7.99%.

Turning to `CCNC(=O)O[C@H]1CN[C@H](C#Cc2cc3ncnc(Nc4ccc(OCc5cccc(F)c5)c(Cl)c4)c3s2)C1`, the inhibition came to 4.8%.
